Source: PubChem BioAssay (Tox21)
Values joined by “and” are separate entries in the source; they are usually repeats but may differ in a detail not shown here. Equal entries are not always repeated. Active and inactive are the calls of the source. Unless noted, calls come from the whole dose curve; as a rule, active = well fitted curve in the direction sought with a large enough effect in the repeat runs; inconclusive = weak or mixed curves; inactive = no such curve, though single readings can be large; an effect the other way counts as inactive or inconclusive.

What was measured:
[1] = qHTS assay for small molecule agonists of the p53 signaling pathway (AID 651631; calls by dose curve; note: nearly all actives have a fitted effect of over 15% in size; note: potency is the fitted concentration of half-maximal effect)
How it was run: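 HCT-116 p53RE-bla reporter line, 16 h compound treatment at 37 °C, then fluorescence after 2 h with B/G FRET substrate.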

[2] = qHTS assay for small molecules that induce genotoxicity in human embryonic kidney cells expressing luciferase-tagged ATAD5 (AID 651632); note: nearly all actives have a fitted effect of over 15% in size
How it was run: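 ATAD5-luc HEK293T, 2,000 cells/well; cpd or DMSO pin-transferred; 16 hr, 37C/5% CO2; Amplite 30 min RT; luminescence.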

[3] = qHTS assay for small molecule agonists of the p53 signaling pathway - cell viability (AID 651633; calls by dose curve; note: nearly all actives have a fitted effect of over 30% in size; note: potency is the fitted concentration of half-maximal effect)
How it was run: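 p53RE-bla cells, seeded at 4,000 per well and rested 5 h at 37 C/5% CO2, received compounds in DMSO for 16 h at 37 C. CellTiter-Glo was then added, and luminescence was read after 30 min at room temperature to gauge cytotoxicity.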

[4] = qHTS assay for small molecules that induce genotoxicity in human embryonic kidney cells expressing luciferase-tagged ATAD5 - cell viability (AID 651634; calls by dose curve; note: nearly all actives have a fitted effect of over 25% in size; note: potency is the fitted concentration of half-maximal effect)
How it was run: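 Fluorescence from CellTiter-Fluor, reporting protease activity within live cells, served as the viability read-out. HEK293T cells carrying luciferase-tagged ATAD5 had been treated with compound for 15.5 hr at 37C.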

[5] = qHTS assay for small molecule disruptors of the mitochondrial membrane potential - cell viability (AID 720634; calls by dose curve; note: nearly all actives have a fitted effect of over 20% in size; note: potency is the fitted concentration of half-maximal effect)
How it was run: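 Cells: HepG2, 2,000/well, attached overnight. Compound 1 hr, 37 C/5% CO2. +m-MPI dye, +CellTiter-Glo 30 min RT. Readout: luminescence (ATP).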

[6] = qHTS assay to test for compound auto fluorescence at 590 nm (red) in HepG2 cells (AID 720674)
How it was run: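 Intrinsic compound fluorescence in the red window (Ex/Em 540/590 nm) is measured in attached HepG2 cells exposed for 1 hr, DMSO vehicle as baseline, benchmarked to Rose Bengal sodium.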

[7] = qHTS assay to test for compound auto fluorescence at 535 nm (green) in HepG2 cells (AID 720675)
[8] = qHTS assay to test for compound auto fluorescence at 460 nm (blue) in HEK293 cells (AID 720678)
How it was run: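 Intrinsic compound fluorescence is recorded in live HEK293 cultures after overnight incubation at 37C, 5% CO2, using excitation 405 nm and emission 460 nm. Values are referenced to triamterene.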

[9] = qHTS assay to test for compound auto fluorescence at 590 nm (red) in HEK293 cells (AID 720679)
How it was run: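 Red autofluorescence, HEK293 cells: 2,000 cells/well; attach 4-5 hr 37C; add 23 nL cpd or DMSO; incubate o/n 37C 5% CO2; read Ex540/Em590; Rose Bengal sodium reference.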

[10] = qHTS assay to test for compound auto fluorescence at 535 nm (green) in HEK293 cells (AID 720680)
[11] = qHTS assay to test for compound auto fluorescence at 460 nm (blue) in HEK293 cell free culture (AID 720681)
How it was run: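 Test compounds were pinned into cell-free culture medium (DMEM with 10% FBS) and fluorescence was read directly at Ex/Em 405/460 nm. Signals were expressed as fluorescence equivalents of triamterene, with DMSO vehicle as control.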

[12] = qHTS assay to test for compound auto fluorescence at 535 nm (green) in HEK293 cell free culture (AID 720682)
How it was run: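 Steps: dispense DMEM/10% FBS into empty wells; pin in compound or DMSO; measure fluorescence at 485/535 nm. Values are fluorescein equivalents.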

[13] = qHTS assay to test for compound auto fluorescence at 590 nm (red) in HEK293 cell free culture (AID 720683)
How it was run: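 Tox21 10K library compounds were pinned into cell-free DMEM with 10% FBS and fluorescence was read at excitation 540 nm. Activity is expressed as Rose Bengal sodium equivalency.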

[14] = qHTS assay to test for compound auto fluorescence at 590 nm (red) in HepG2 cell free culture (AID 720684)
How it was run: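 Red fluorescence (540 nm excitation, 590 nm emission) was measured after compound transfer into cell-free MEM supplemented with 10% FBS. Values are equivalencies against Rose Bengal sodium.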

[15] = qHTS assay to test for compound auto fluorescence at 460 nm (blue) in HepG2 cell free culture (AID 720685)
How it was run: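 Compound (23 nL) or DMSO pinned into cell-free MEM with 10% FBS; blue fluorescence read at 405/460 nm excitation/emission, expressed as auto-fluorescence equivalency to triamterene.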

[16] = qHTS assay to test for compound auto fluorescence at 535 nm (green) in HepG2 cell free culture (AID 720686)
[17] = qHTS assay to test for compound auto fluorescence at 460 nm (blue) in HepG2 cells (AID 720687)
How it was run: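 Cells (2,000/well in MEM with 10% FBS) attached overnight at 37 C, then were exposed to compound or DMSO for 1 hr at 37 C, 5% CO2. Fluorescence read at Ex/Em 405/460 nm, expressed as triamterene-equivalent signal.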

[18] = qHTS assay for small molecule disruptors of the mitochondrial membrane potential (AID 720635); note: potency is the fitted concentration of half-maximal effect
How it was run: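 HepG2 cells (2,000/well) attached overnight at 37C, then took compound for 1 hr at 37C, 5% CO2. Mito-MPS dye was added for 30 min; fluorescence was read at 490/535 nm (monomers) and 540/590 nm (aggregates).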

[19] = target: Glucocorticoid receptor (Homo sapiens) (UniProt P04150); assay: qHTS assay to identify small molecule agonists of the glucocorticoid receptor (GR) signaling pathway (AID 720691; active = well fitted activation curve with a large enough effect in the signal ratio in the repeat runs, not every such curve was filed as active; inconclusive = weak or mixed curves, or effect the other way; inactive = no such curve, though single readings can be large or run the other way; the % refers to the signal ratio); conditions: GR-bla HeLa, beta-lactamase reporter ratio, 18 h; activation: at 62.4 µM (top of the series)
Glucocorticoid receptor (Homo sapiens), sequence (P04150 whole entry, looked up): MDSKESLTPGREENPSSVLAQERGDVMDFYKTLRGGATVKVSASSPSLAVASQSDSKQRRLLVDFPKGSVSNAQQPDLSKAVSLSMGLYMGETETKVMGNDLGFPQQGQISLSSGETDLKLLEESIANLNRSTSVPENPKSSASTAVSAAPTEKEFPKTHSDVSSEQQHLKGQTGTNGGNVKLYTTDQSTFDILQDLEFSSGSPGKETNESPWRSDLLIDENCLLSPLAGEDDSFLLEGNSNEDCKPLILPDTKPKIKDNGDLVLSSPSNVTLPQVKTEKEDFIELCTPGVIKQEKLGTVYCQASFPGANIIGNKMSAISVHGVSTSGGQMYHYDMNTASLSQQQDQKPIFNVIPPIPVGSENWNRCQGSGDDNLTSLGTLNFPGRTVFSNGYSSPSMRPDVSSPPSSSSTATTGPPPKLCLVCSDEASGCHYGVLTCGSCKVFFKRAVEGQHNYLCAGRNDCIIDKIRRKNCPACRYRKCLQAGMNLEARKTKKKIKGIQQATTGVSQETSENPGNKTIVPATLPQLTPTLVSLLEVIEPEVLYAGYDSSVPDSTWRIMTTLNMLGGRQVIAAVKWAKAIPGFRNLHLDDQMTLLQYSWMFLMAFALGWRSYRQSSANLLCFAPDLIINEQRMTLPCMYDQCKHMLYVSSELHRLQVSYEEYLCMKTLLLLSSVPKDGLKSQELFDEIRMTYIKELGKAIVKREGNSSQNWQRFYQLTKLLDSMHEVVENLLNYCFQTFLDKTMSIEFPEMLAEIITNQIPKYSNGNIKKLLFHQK
How it was run: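 Fluorescence intensity from LiveBLAzer B/G FRET substrate (2 h, room temperature) reports beta-lactamase expression driven by the glucocorticoid response element in GR-bla HeLa cells after 18 h compound exposure at 37 C.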

[20] = target: Glucocorticoid receptor (Homo sapiens) (UniProt P04150); assay: qHTS assay to identify small molecule antagonists of the glucocorticoid receptor (GR) signaling pathway (AID 720692; active = well fitted inhibition curve with a large enough effect in the signal ratio in the repeat runs, not every such curve was filed as active; inconclusive = weak or mixed curves, or effect the other way; inactive = no such curve, though single readings can be large or run the other way; the % refers to the signal ratio; note: potency is the fitted concentration of half-maximal effect)
How it was run: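 HeLa GR-bla cells; cmpd + dex 5 nM final, 18 h 37 C; LiveBLAzer B/G FRET substrate 2 h RT; fluorescence intensity read. Antagonist mode, qHTS.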
% is set by controls: 0 for no effect and ±100 for the full control effect.

C=CC(C)(CCC=C(C)C)OC(=O)/C=C/c1ccccc1 (centres undefined)
inactive: Potency [1] | Potency [2] | Potency [3] | Potency [4] | Potency [5] | Potency [6] | Potency [7] | Potency [8] | Potency [9] | Potency [10] | Potency [11] | Potency [12] | Potency [13] | Potency [14] | Potency [15] | Potency [16] | Potency [17]

CC(C)=C1CC[C@@H](C)CC1=O
inactive: Potency [1] | Potency [2] | Potency [3] | Potency [4] | Potency [5] | Potency [18] | Potency [6] | Potency [8] | Potency [9] | Potency [10] | Potency [11] | Potency [12] | Potency [13] | Potency [14] | Potency [15] | Potency [16] | Potency [17]

O=C(Nc1ccc(Cl)c(Cl)c1)c1cc(Cl)cc(Cl)c1O
active: Potency [1] 3.06 µM | Potency [3] 273 nM | Potency [4] 4.86 µM | Potency [5] 1.37 µM | Potency [18] 0.137 µM | activation [19] 11.6% [inconclusive]
inactive: Potency [2] | Potency [6] | Potency [8] | Potency [9] | Potency [11] | Potency [12] | Potency [13] | Potency [14] | Potency [16] | Potency [17]

O=C1OC(=O)c2cccc3cccc1c23
active: Potency [18] 2.76 µM
inactive: Potency [1] | Potency [2] | Potency [3] | Potency [4] | Potency [5] | Potency [6] | Potency [7] | Potency [8] | Potency [9] | Potency [10] | Potency [12] | Potency [13] | Potency [14] | Potency [15] | Potency [16] | Potency [17] | Potency [19]

CC(C)N=C(N)/N=C(\N)Nc1ccc(Cl)cc1
inactive: Potency [1] | Potency [2] | Potency [3] | Potency [4] | Potency [5] | Potency [18] | fluorescence, relative to Rose Bengal [6] 0.432% [at 18.6 µM] | fluorescence, % of fluorescein control [7] -0.0393% [at 18.6 µM] | fluorescence, % of fluorescent control [9] -0.126% [at 18.6 µM] | fluorescence, % of fluorescein [10] -0.0268% [at 18.6 µM] | fluorescence, % of fluorescent control [11] -0.0312% [at 18.6 µM] | activity change [12] -0.0305% [at 18.6 µM, stronger effect = higher value] | fluorescence, % of fluorescent control [13] -0.0425% [at 18.6 µM] | fluorescence, % of Rose Bengal [14] 0.0381% [at 18.6 µM] | fluorescence, % of fluorescent control [15] -0.111% [at 18.6 µM] | fluorescence, % of fluorescein control [16] 0.0037% [at 18.6 µM] | fluorescence, % of fluorescent control [17] 0.176% [at 18.6 µM] | Potency [19] | Potency [20]

[O]=[Zr]
inactive: Potency [1] | Potency [2] | Potency [3] | Potency [4] | Potency [5] | Potency [18] | Potency [6] | Potency [7] | Potency [8] | Potency [9] | Potency [11] | Potency [13] | Potency [14] | Potency [15] | Potency [16] | Potency [17]

Cc1c(C(=O)O)cccc1[N+](=O)[O-]
inactive: Potency [1] | Potency [2] | Potency [3] | Potency [4] | Potency [5] | Potency [18] | Potency [6] | Potency [7] | Potency [8] | Potency [9] | Potency [10] | Potency [11] | Potency [12] | Potency [13] | Potency [14] | Potency [15] | Potency [16] | Potency [17] | Potency [19]

COC(=O)CC#N
inactive: Potency [1] | Potency [2] | Potency [3] | Potency [4] | Potency [5] | Potency [18] | Potency [6] | Potency [7] | Potency [8] | Potency [9] | Potency [11] | Potency [12] | Potency [13] | Potency [14] | Potency [15] | Potency [16] | Potency [17]

CC1=C(/C=C/C(C)=C/C=C/C(C)=C/C(=O)Nc2ccc(O)cc2)C(C)(C)CCC1
active: Potency [1] 29.8 µM | Potency [3] 29.8 µM and 62.7 µM | Potency [4] 23.7 µM and 28 µM | Potency [18] 3.35 µM and 2.8 µM
inactive: Potency [2] | Potency [5] | Potency [6] | Potency [9] | Potency [10] | Potency [12] | Potency [13] | Potency [14] | Potency [15] | Potency [16] | Potency [17]

CCCCCCCCCCCC(=O)N(CC)CC
inactive: Potency [1] | Potency [2] | Potency [3] | Potency [4] | Potency [5] | Potency [18] | Potency [6] | Potency [8] | Potency [9] | Potency [11] | Potency [12] | Potency [13] | Potency [14] | Potency [15] | Potency [16] | Potency [17]

C/C=C/C(=O)Oc1c(CCCCCC(C)C)cc([N+](=O)[O-])cc1[N+](=O)[O-]
active: Potency [1] 0.864 µM | Potency [3] 15400 nM | Potency [4] 19.3 µM | Potency [5] 3.06 µM | Potency [18] 0.109 µM | Potency [20] 3.09 µM
inactive: Potency [2] | Potency [6] | Potency [8] | Potency [9] | Potency [10] | Potency [11] | Potency [12] | Potency [13] | Potency [14] | Potency [15] | Potency [16] | Potency [17]

C1CC(COCC2CO2)CCC1COCC1CO1 (centres undefined)
inactive: Potency [1] | Potency [2] | Potency [3] | Potency [4] | Potency [5] | Potency [18] | Potency [6] | Potency [7] | Potency [8] | Potency [9] | Potency [10] | Potency [11] | Potency [12] | Potency [13] | Potency [14] | Potency [15] | Potency [16] | Potency [17] | Potency [19]

CCCCCCCC/C=C\CCCCCCCC(=O)OCCOC(=O)CCCCCCC/C=C\CCCCCCCC
active: Potency [18] 79.8 µM
inactive: Potency [1] | Potency [2] | Potency [3] | Potency [4] | Potency [5] | Potency [6] | Potency [7] | Potency [8] | Potency [9] | Potency [10] | Potency [11] | Potency [12] | Potency [13] | Potency [14] | Potency [15] | Potency [16] | Potency [17]

CC(=O)Oc1ccc(C2(c3ccc(OC(C)=O)cc3)Oc3ccccc3NC2=O)cc1
inactive: Potency [2] | Potency [3] | Potency [4] | Potency [5] | Potency [6] | Potency [7] | Potency [8] | Potency [9] | Potency [10] | Potency [11] | Potency [12] | Potency [13] | Potency [14] | Potency [15] | Potency [16] | Potency [17]
active: Potency [1] 2.37 µM | Potency [18] 23.7 µM | Potency [20] 19 µM
